The source made the active and inactive calls. Unless noted, the rule behind the calls is not given here.
Columns and labels:
[1] = A549 cell viability effects, profiling panel, calcein-AM fluorescence, 48 h, basal (AID 1162); details: higher = more signal; note: test concentration not given here
[2] = adipocyte viability effects, profiling panel, cell-based, 3T3-L1 adipocytes, calcein-AM fluorescence, 48 h, basal (AID 1163); details: 3T3-L1 adipocytes viability, higher = more signal; note: test concentration not given here
[3] = HepG2 cell viability effects, profiling panel, calcein-AM fluorescence, 48 h, basal (AID 1164); details: higher = more signal; note: test concentration not given here
[4] = MM1S cell viability effects, profiling panel, calcein-AM fluorescence, 48 h, basal (AID 1165); details: higher = more signal;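 note: viability of MM1S multiple myeloma cells under basal unstimulated conditions; test concentration not given here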
[5] = basal RPMI8226 viability, no added stimulus, profiling panel, cell-based, calcein-AM fluorescence, 48 h, PK04 Diversity Set (AID 1166); details: RPMI8226 myeloma viability, higher = more signal;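 note: cells grown under basal conditions without added stimulus; test concentration not given here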
[6] = basal HepG2 mitochondrial membrane potential changes, profiling panel, cell-based, JC-1 fluorescence, 24 h, 100 nL compound (AID 1167); details: higher = more signal; note: test concentration not given here
[7] = basal 3T3-L1 adipocyte mitochondrial potential changes, profiling panel, cell-based, JC-1 fluorescence, 3T3-L1 adipocytes, 24 h, 100 nL compound (AID 1168); details: JC-1 mitochondrial fluorescence, higher = more signal, called active from +8 up or from −8 down; note: test concentration not given here
[8] = basal RPMI8226 mitochondrial membrane potential changes, profiling panel, cell-based, JC-1 fluorescence, 24 h, 100 nL compound (AID 1169); details: RPMI8226 myeloma, JC-1 mitochondrial potential fluorescence, higher = more signal; note: test concentration not given here
[9] = basal MM1S mitochondrial membrane potential changes, profiling panel, cell-based, JC-1 fluorescence, 24 h, 100 nL compound (AID 1170); details: higher = more signal; note: test concentration not given here
[10] = A549 lung cancer cell viability effects, profiling panel, resazurin fluorescence, 24 h, PK04 Diversity Set (AID 1171); details: higher = more signal, called active from +8 up or from −8 down; note: test concentration not given here
[11] = HepG2 liver cancer cell viability effects, profiling panel, resazurin fluorescence, 24 h, PK04 Diversity Set (AID 1172); details: higher = more signal; note: test concentration not given here
[12] = basal S. cerevisiae growth modulation, no modifier, primary screen, OD600, strain BY4716, 24 h, basal condition (AID 1173); details: OD600, 24 h, higher = more signal, called active from +8 up or from −8 down
[13] = MM1S myeloma cell viability, profiling panel, resazurin fluorescence, basal, 24 h, PK04 Diversity Set (AID 1174); details: higher = more signal, called active from +8 up or from −8 down;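 note: MM1S multiple myeloma cell line; test concentration not given here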
[14] = target: Dihydroorotate dehydrogenase (quinone), mitochondrial (Plasmodium falciparum (isolate 3D7)) (UniProt Q08210); assay: PfDHODH enzyme inhibitors, primary screen, biochemical, C-terminal His tag, absorbance 600 nm (AID 1175); details: DCIP absorbance 600 nm, higher = more signal, called active from +8 up or from −8 down;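 note: recombinant parasite enzyme with a five histidine tag at its C terminus; test concentration not given here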
Dihydroorotate dehydrogenase (quinone), mitochondrial (Plasmodium falciparum (isolate 3D7)), sequence (Q08210 whole entry, looked up): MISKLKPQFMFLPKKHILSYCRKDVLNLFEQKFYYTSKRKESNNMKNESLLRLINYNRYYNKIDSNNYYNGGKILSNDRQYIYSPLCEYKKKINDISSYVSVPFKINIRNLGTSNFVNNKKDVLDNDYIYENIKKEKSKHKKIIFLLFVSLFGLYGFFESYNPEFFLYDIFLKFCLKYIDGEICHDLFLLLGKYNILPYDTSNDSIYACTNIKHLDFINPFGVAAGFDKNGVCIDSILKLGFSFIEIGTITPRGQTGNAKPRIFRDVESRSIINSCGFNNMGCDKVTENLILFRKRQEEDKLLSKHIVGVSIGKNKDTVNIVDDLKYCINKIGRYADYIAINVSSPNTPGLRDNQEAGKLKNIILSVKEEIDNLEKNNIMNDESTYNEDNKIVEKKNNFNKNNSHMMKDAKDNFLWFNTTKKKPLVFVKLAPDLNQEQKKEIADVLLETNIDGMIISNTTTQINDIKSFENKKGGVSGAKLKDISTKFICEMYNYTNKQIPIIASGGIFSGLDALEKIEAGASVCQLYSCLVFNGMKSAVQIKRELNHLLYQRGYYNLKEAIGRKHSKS

[15] = P. aeruginosa biofilm formation inhibitors, primary screen, strain PAO1, LB-PBS medium, absorbance 600 nm (AID 1176); note: test concentration not given here; details: P. aeruginosa PAO1 growth/biofilm, A600, 12 h; higher = more signal
[16] = S. cerevisiae RM11-1a growth modifiers, primary screen, strain RM11-1a, OD600, basal, 24 h (AID 1177); details: OD600, 24 h, higher = more signal, called active from +8 up or from −8 down;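 note: cultures grown under basal conditions with no added stressor; test concentration not given here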
[17] = E. coli acrAB mutant growth effects, primary screen, E. coli filamentation inducers, strain DRC39, OD650, 24 h (AID 1178); details: higher = more signal, called active from +8 up or from −8 down;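 note: growth measured as culture turbidity by optical density at 650 nm; test concentration not given here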
[18] = E. coli acrAB mutant growth effects, primary screen, E. coli filamentation inducers, strain DRC39, OD650, 48 h (AID 1179);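 note: screen aims at cell division blockers that make cells filament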; details: E. coli DRC39 delta-acrAB growth, higher = more signal, called active from +8 up or from −8 down
[19] = RPMI8226 myeloma cell viability, profiling panel, resazurin fluorescence, basal, 24 h, PK04 Diversity Set (AID 1180); details: higher = more signal;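 note: RPMI8826 multiple myeloma cell line at 5000 cells per well; test concentration not given here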
[20] = target: E3 ubiquitin-protein ligase XIAP (Homo sapiens) (UniProt P98170); assay: XIAP binders, primary screen, biophysical, small-molecule microarray, fluorescence 635 nm (AID 1181); details: small-molecule microarray binding, higher = more signal;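 note: score merges 667 nm emission and signal to noise over triplicate slides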
E3 ubiquitin-protein ligase XIAP (Homo sapiens), sequence (P98170 whole entry, looked up): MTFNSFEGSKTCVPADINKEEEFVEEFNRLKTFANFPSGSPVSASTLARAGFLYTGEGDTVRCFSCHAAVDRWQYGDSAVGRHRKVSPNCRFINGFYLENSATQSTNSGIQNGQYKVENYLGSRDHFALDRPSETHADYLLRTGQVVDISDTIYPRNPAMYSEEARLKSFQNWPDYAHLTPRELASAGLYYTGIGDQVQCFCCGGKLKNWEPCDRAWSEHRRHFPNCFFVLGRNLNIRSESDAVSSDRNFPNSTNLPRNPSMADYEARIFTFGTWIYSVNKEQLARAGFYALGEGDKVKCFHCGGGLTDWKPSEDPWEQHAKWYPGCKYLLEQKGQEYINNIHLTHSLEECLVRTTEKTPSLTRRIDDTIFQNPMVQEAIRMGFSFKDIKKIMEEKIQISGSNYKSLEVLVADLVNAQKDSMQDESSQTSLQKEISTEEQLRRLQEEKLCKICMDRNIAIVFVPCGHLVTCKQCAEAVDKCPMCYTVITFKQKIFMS

Structure (SMILES)	z-score [1]	z-score [2]	z-score [3]	z-score [4]	z-score [5]	z-score [6]	z-score [7]	z-score [8]	z-score [9]	z-score [10]	z-score [11]	z-score [12]	z-score [13]	composite z-score [14]	z-score [15]	z-score [16]	z-score [17]	z-score [18]	z-score [19]	composite z-score [20]
COc1ccc(CCN2C(=O)[C@@]3(Cc4ccccc42)c2ccccc2C(=O)N(Cc2ccccc2Cl)[C@H]3c2ccc(CO)cc2)cc1	0.517	-0.0827	0.589	0.23	-0.441	0.308	-0.106 (inactive)	-0.316	0.256	-0.343 (inactive)	-0.349	-0.542 (inactive)	0.249 (inactive)	-6.31 (inactive)	1.57 (inactive)	0.215 (inactive)	0.157 (inactive)	0.353 (inactive)	0.314	-0.142
Cc1ccc([C@H]2[C@H](C(=O)O)[C@H](Sc3ccccc3)[C@@H](C(C)C)N2S(=O)(=O)c2ccc(C)cc2)cc1	-0.74	-0.594	-0.447	-0.0237	-0.802	-1.63	0.327 (inactive)	-0.199	-0.437	-0.064 (inactive)	-1.15	-0.138 (inactive)	-0.498 (inactive)	0.184 (inactive)	0.0362 (inactive)	-0.528 (inactive)	-1.44 (inactive)	-0.292 (inactive)	-1.39	0.603
O=C(CS)NCCCCCCNC(=O)[C@H]1C[C@H]2C(=O)N3CCC[C@H]3C(=O)N2[C@H]1c1cccc(OCCO)c1	-0.464	-0.966	-0.0465	-0.939	0.529	-0.971	-0.955 (inactive)	-0.127	-0.285	0.388 (inactive)	-0.162	0.232 (inactive)	-0.837 (inactive)	-0.15 (inactive)	0.0499 (inactive)	-0.656 (inactive)	-0.34 (inactive)	-0.596 (inactive)	-0.953	0.104
C=CCC(OC(C)=O)[C@@H]1[C@@H](N(Cc2ccc(-c3ccccc3)cc2)C(=O)Cc2ccc(OC)cc2)c2cc(OCCCO)ccc2N1C(=O)c1ccc2ccccc2n1 (stereo not given in full)	-0.072	0.273	0.978	0.0474	-0.295	2.56	-0.269 (inactive)	0.651	0.789	0.902 (inactive)	0.0252	-0.594 (inactive)	0.525 (inactive)	-0.574 (inactive)	-0.24 (inactive)	-1.15 (inactive)	1.29 (inactive)	0.644 (inactive)	1.07	-0.266
O=C1OCCC=C[C@H]2OC34C=CCN(Cc5ccccc5)C(=O)[C@H]3N(CCCCCO)C(=O)[C@@H]4C12 (stereo not given in full)	0.412	-0.0568	0.889	1.81	0.593	0.756	0.498 (inactive)	0.231	-0.967	0.872 (inactive)	1.12	-0.266 (inactive)	1.61 (inactive)	-1.12 (inactive)	0.357 (inactive)	0.484 (inactive)	1.24 (inactive)	0.927 (inactive)	1.4	0.13
NC(=O)NCC#Cc1ccc2c(c1)[C@]1(C(=O)N2)[C@H](C(=O)N2CCCCCCC2)[C@H]2C(=O)O[C@H](c3ccccc3)[C@H](c3ccccc3)N2[C@@H]1c1ccc(OCCO)cc1	-0.0962	-0.15	-1.09	-0.682	-0.365	-1.79	-2.9 (inactive)	-0.165	-0.781	-0.316 (inactive)	-0.3	1.84 (inactive)	-0.36 (inactive)	0.835 (inactive)	2.1 (inactive)	2.12 (inactive)	0.049 (inactive)	-0.318 (inactive)	-0.831	0.0368
C=C[C@H](COC(C)=O)N(Cc1ccc(OC(C)=O)c(OC)c1)S(=O)(=O)c1ccc(Br)cc1	1.18	0.139	0.285	0.594	0.394	0.43	1.19 (inactive)	0.825	-0.886	0.353 (inactive)	0.203	-0.533 (inactive)	0.427 (inactive)	-1.24 (inactive)	-0.152 (inactive)	0.318 (inactive)	1.65 (inactive)	2.5 (inactive)	0.798	-0.162
CCCCC=C[C@@H](NC(=O)c1ccc(C(=O)OC)cc1)c1ccccc1	-1.19	-0.87	-0.721	-2.31	-2.6	-1.33	-0.346 (inactive)	-0.862	-1.38	3.37 (inactive)	2.26	0.399 (inactive)	1.13 (inactive)	-0.543 (inactive)	-0.567 (inactive)	1.18 (inactive)	-0.0227 (inactive)	0.623 (inactive)	3.78	-0.145
[N-]=[N+]=NCc1ccccc1[C@@H]1OC(c2ccc(OCCCO)cc2)=N[C@]1(Cc1ccccc1)C(=O)N1CCCCC1	0.251	0.445	0.525	-0.604	-3.3	-0.227	0.467 (inactive)	-1.23	-0.354	0.583 (inactive)	-0.596	-1.11 (inactive)	-1.3 (inactive)	0.678 (inactive)	-0.621 (inactive)	1.48 (inactive)	0.775 (inactive)	0.345 (inactive)	-0.94	-0.257
